Measurements as given in PubChem BioAssay (Tox21).
Inconclusive results are not listed. Unmarked numbers belong to inactive results. The source made the active and inactive calls. Calls follow the shape of the dose curve; as a rule, active = well fitted cell-killing curve with a large enough effect in the repeat runs; inconclusive = weak or mixed curves, or effect the other way; inactive = flat fitted curve, though single readings scatter.

experiment: Nuclear factor erythroid 2-related factor 2/antioxidant responsive element (Nrf2/ARE) small molecule agonists: qHTS cell viability counter screen in human keratinocytes (AID 1919968); conditions: KeratinoSens HaCaT ARE cells viability, CellTiter-Fluor, 24 h; series mostly up to 92.4 µM; activity change, negative = cytotoxicity: at the top concentration; also: nearly all actives have a fitted effect of over 55% in size
Excerpt: U.S. Tox21 Program National Center for Advancing Translational Sciences [NCATS] Division of Preclinical Innovation [DPI] U.S. Environmental Protection Agency [EPA] National Institutes of Environmental Health Sciences [NIEHS] National Toxicology Program [NTP] U.S. Food and Drug Administration [FDA] Tox21 Assay Overview: Oxidative stress has been implicated in the pathogenesis of a variety of diseases ranging from cancer to neurodegeneration. The antioxidant response element (ARE) signaling pathway plays an important role in the amelioration of oxidative stress. The KeratinoSens (Givaudan, Switzerland) is an in vitro test method which quantifies luciferase induction as a measure of activation of Keap1-Nrf2-antioxidationt/electrophile response element (ARE) dependant pathway in HaCaT human keratinocytes stably transfected with a selectable plasmid. The KeratinoSens assay is a cell-based assay with a reporter cell line to detect potential skin sensitizers by their ability to induce the Nrf2/ARE-response. The activation of the report gene under culture conditions can be detected by ONE-Glo Luciferase Assay System (Promega, Madison, WI). This cell line has been used to screen the Tox21 10K compound library to identify agonists that induce oxidative stress. The cytotoxicity of the Tox21 compound library against the KS-ARE cell line was tested in parallel by measuring the cell viability using CellTiter- Fluor assay system (Promega, Madison, WI) in the same wells.
Tox21 Assay Protocol Summary: HaCaT derived cell line KeratinoSens were dispensed at 1,500 cells/5uL/well in 1536-well white wall/solid bottom plates using a Multidrop Combi (ThermoFisher Scientific, Waltham, MA) dispenser. After the assay plates were incubated at 37 C/5% CO2 for 5 h, 23 nL of compounds dissolved in DMSO, positive controls or DMSO only was transferred to the assay plate by a pintool workstation (Kalypsys, San Diego, CA). The plates were incubated at 37 C/5% CO2 for 23 h, followed by addition of 1uL/well of CellTiter-Fluor reagent into the assay plates using a Flying Reagent Dispenser (Aurora Discovery, San Diego, CA) for cell viability readout that measures cytotoxicity. After 1 h incubation at 37 C/5% CO2 the fluorescence intensity was measured using a ViewLux (PerkinElmer, Shelton, CT) plate reader.
% is scaled to controls: 0 for no effect and ±100 for the full control effect; potency is read from the fitted curve at half-maximal effect.

Compound	activity change, negative = cytotoxicity	Potency
CC(C)C[C@@H]1[C@H](c2ccccc2)OC(=O)N1CCCN1CCCCCC1	-20.1% [at 42.5 µM]	
CC1=CCC(=C(C)C)CC1	-1.1%	
CN1CCC[C@@H]1Cc1c[nH]c2ccc(CCS(=O)(=O)c3ccccc3)cc12	-6.84% [at 42.5 µM]	
Oc1cccc2cc3cccc(O)c3c(O)c12	-0.996%	
O=C(OCCCCCOC(=O)c1ccccc1)c1ccccc1	2.07%	
CC(C)(C)c1cc(C=O)cc(C(C)(C)C)c1O	2.87% [at 42.5 µM]	
CCCCCOC(=O)CCC	2.08%	
COc1c(C)c2c(c(O)c1C/C=C(\C)CCC(=O)O)C(=O)OC2	1.08% [at 42.5 µM]	
CCOCC(O)COc1ccc(NC(=O)CC[S+](C)C)cc1 (stereo not given)	3.19% [at 42.5 µM]	
Cc1nc2n(c(=O)c1CCN1CCC(C(=O)c3ccc(F)cc3)CC1)CCS2	1.15% [at 42.5 µM]	
CC(=O)OC1CCCCC1	1.4%	
C=COCC(C)C	1.33%	
CC(C)C[P+](C)(CC(C)C)CC(C)C	-1.22%	
Cc1cc(O)ccc1N		61.4 µM (active)
COc1ccc(OC(=O)N(CC(=O)O)Cc2ccc(OCCc3nc(-c4ccccc4)oc3C)cc2)cc1	-8.09% [at 42.5 µM]	
Cc1c(C(C)C)c(=O)n(-c2ccccc2)n1C	-1.31% [at 42.5 µM]	
NCC[C@H](O)C(=O)N[C@@H]1C[C@H](N)[C@@H](O[C@H]2O[C@H](CN)[C@@H](O)[C@H](O)[C@H]2O)[C@H](O)[C@H]1O[C@H]1O[C@H](CO)[C@@H](O)[C@H](N)[C@H]1O	-17.6% [at 0.349 µM]	
CC(CNC1CCCCC1)OC(=O)c1ccccc1 (stereo not given)	5.43% [at 42.5 µM]	
O=C(CCCl)NCCc1ccccc1	0.337% [at 42.5 µM]	
CC(C)OCC1CO1 (stereo not given)	-1.53%	

Compound	activity change, negative = cytotoxicity	Potency
CCn1nc(Cc2ccccc2)cc1C1CCN(C[C@H]2C[C@H](N(C)[C@@H](C(=O)O)C(C)C)C[C@@H]2c2cccc(F)c2)CC1	-1.45%	
CCOc1ccccc1N	-13.1%	
CSSc1ccoc1C	-0.262%	
Nc1ccccc1S(=O)(=O)c1ccccc1	-18.8%	
FC1(F)C(F)(F)C(F)(F)C2(F)C(F)(C1(F)F)C(F)(F)C(F)(F)C1(F)C(F)(F)C(F)(F)C(F)(F)C(F)(F)C12F (stereo not given)	-0.0323%	
COc1ccc2c(c1OC)C(=O)O[C@@H]2[C@H]1c2c(cc3c(c2OC)OCO3)CCN1C	-7.45% [at 42.5 µM]	
CN(C)CCN(Cc1ccc(Cl)cc1)c1ccccn1	-0.648% [at 42.5 µM]	
COc1ccccc1OCC(O)COC(N)=O (stereo not given)	0.699% [at 42.5 µM]	
CCOC(=O)Nc1ccc(NCc2ccc(F)cc2)nc1N	-0.996% [at 42.5 µM]	
CC(C)c1ccc(C#N)cc1	-7.43%	
Oc1ccccc1Cc1ccccc1O	-4.96%	
CCCCCCCCCCn1cc[n+](CCCCCCCCCC)c1C		21.7 µM (active)
CCOC(=O)C(=O)OCC	-6.91%	
O=C(c1ccccc1)c1ccc2n1CCC2C(=O)O (stereo not given)	2.9% [at 42.5 µM]	
CCCCCC(C)N (stereo not given)	-0.0746% [at 42.5 µM]	
CN1CC(=O)NC1=N	4.75% [at 42.5 µM]	
Cc1oc(-c2ccccc2)nc1CCOc1ccc(C[C@H](Nc2ccccc2C(=O)c2ccccc2)C(=O)O)cc1		30.6 µM (active)
CO[C@@H]1[C@@H](OC(N)=O)[C@@H](O)[C@H](Oc2ccc3c(O)c(NC(=O)c4ccc(O)c(CC=C(C)C)c4)c(=O)oc3c2C)OC1(C)C	0.361% [at 42.5 µM]	
NC(=O)CC[C@@H]1NC(=O)[C@H](Cc2ccccc2)NC(=O)[C@H](Cc2ccc(O)cc2)NC(=O)CCSSC[C@@H](C(=O)N2CCC[C@H]2C(=O)N[C@@H](CCCN=C(N)N)C(=O)NCC(N)=O)NC(=O)[C@H](CC(N)=O)NC1=O	-1.03% [at 42.5 µM]	
CC(C)(O)c1ccccc1	-1.2%	
